In the supplement of paper PMC11732987, “Enantioselective OTUD7B fragment discovery through chemoproteomics screening and high-throughput optimisation” (Communications Chemistry, 2025):

Columns and labels:
Test in all cases: log2 ratio of Biotin-Ahx-Ub-VS probe labelling (fragment/DMSO); higher = less target engagement (more negative = stronger competition), active = hit call of the paper (q ≤ 0.05, log2 ratio ≤ -1)
Details in all cases: compound concentration: 200 uM; treatment time: 3 h
USP19 = target: T1, USP19 (UniProt O94966)
T1 sequence (whole entry): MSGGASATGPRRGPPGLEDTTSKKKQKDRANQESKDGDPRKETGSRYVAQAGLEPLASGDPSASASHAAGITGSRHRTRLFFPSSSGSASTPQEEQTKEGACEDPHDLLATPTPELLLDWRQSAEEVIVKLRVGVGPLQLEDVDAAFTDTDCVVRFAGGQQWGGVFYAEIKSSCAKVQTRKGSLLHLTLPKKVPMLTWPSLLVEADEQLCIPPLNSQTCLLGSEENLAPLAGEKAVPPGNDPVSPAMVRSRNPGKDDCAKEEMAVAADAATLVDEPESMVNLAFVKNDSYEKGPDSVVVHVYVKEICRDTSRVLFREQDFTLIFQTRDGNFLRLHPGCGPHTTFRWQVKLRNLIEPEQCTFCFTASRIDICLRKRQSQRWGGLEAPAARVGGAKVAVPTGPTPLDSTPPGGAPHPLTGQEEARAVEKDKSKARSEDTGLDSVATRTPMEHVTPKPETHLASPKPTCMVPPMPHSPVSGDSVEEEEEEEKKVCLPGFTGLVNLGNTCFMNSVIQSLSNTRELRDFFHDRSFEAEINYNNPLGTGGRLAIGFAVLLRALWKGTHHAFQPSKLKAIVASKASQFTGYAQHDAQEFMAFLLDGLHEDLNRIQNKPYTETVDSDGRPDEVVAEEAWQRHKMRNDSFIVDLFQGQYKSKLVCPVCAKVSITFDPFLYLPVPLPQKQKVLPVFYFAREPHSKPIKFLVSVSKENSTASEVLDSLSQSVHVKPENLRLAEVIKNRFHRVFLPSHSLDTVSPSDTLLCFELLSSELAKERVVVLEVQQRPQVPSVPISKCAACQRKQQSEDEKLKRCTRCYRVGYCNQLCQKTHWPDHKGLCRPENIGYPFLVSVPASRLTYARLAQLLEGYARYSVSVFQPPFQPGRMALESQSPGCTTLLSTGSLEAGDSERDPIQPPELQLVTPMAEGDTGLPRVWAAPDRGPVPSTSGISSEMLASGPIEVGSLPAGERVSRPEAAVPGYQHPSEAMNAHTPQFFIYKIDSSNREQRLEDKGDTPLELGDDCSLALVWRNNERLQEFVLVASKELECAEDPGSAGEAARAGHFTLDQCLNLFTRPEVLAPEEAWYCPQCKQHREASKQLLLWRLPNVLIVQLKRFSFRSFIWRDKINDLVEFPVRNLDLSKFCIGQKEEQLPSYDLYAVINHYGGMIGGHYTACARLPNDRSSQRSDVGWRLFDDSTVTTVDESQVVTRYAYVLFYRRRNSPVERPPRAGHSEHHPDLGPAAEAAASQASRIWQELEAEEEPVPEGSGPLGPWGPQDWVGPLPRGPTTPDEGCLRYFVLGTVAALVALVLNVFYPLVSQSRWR
Outline: (§1)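 Labelled DUBs from HEK293T lysate were NeutrAvidin-enriched, digested with LysC and trypsin, and run by diaPASEF LC-MS/MS. Before that, each 495 µg sample in Tris/CHAPS/IGEPAL buffer with protease inhibitors was treated in triplicate with fragment at 200 µM or vehicle for 3 h, then with Biotin-Ahx-Ub-VS at 0.5 µM final for 1 h. Values are average log2 ratios of fragment over vehicle by unpaired t-test, based on global-median-normalised Spectronaut label-free quantities from proteins with ≥2 unique peptides.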

USP24 = USP24 (UniProt Q9UPU5)
Outline: as §1

USP25 = target: T2, USP25 (UniProt Q9UHP3)
T2 sequence (whole entry): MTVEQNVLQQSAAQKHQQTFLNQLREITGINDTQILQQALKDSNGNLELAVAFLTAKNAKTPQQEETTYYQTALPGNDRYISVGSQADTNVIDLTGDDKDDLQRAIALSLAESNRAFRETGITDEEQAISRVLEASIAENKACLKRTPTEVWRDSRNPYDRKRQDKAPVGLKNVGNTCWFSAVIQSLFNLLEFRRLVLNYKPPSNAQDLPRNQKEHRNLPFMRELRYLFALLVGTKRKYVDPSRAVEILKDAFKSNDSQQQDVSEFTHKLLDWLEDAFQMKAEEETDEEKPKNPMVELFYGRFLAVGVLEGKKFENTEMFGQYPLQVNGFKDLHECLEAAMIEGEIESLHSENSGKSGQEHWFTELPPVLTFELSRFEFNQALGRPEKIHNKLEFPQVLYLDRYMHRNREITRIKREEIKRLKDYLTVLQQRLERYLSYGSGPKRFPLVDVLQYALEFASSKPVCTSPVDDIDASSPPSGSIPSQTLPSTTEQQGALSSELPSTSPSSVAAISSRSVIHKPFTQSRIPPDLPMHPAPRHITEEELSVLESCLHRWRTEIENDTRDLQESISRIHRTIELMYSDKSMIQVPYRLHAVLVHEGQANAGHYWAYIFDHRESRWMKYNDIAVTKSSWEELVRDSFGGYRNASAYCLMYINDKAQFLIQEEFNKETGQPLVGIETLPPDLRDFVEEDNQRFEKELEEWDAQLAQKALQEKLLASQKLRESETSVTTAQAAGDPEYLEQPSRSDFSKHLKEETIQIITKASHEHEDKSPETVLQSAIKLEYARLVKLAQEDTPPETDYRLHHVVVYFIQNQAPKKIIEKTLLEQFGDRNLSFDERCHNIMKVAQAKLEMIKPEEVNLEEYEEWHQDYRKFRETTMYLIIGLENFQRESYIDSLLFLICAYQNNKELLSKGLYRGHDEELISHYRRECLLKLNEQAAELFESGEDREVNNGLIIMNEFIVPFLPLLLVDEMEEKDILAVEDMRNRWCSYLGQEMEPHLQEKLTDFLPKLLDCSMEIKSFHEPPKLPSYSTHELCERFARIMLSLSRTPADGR
Outline: as §1

USP28 = target: T3, USP28 (UniProt Q96RU2)
T3 sequence (whole entry): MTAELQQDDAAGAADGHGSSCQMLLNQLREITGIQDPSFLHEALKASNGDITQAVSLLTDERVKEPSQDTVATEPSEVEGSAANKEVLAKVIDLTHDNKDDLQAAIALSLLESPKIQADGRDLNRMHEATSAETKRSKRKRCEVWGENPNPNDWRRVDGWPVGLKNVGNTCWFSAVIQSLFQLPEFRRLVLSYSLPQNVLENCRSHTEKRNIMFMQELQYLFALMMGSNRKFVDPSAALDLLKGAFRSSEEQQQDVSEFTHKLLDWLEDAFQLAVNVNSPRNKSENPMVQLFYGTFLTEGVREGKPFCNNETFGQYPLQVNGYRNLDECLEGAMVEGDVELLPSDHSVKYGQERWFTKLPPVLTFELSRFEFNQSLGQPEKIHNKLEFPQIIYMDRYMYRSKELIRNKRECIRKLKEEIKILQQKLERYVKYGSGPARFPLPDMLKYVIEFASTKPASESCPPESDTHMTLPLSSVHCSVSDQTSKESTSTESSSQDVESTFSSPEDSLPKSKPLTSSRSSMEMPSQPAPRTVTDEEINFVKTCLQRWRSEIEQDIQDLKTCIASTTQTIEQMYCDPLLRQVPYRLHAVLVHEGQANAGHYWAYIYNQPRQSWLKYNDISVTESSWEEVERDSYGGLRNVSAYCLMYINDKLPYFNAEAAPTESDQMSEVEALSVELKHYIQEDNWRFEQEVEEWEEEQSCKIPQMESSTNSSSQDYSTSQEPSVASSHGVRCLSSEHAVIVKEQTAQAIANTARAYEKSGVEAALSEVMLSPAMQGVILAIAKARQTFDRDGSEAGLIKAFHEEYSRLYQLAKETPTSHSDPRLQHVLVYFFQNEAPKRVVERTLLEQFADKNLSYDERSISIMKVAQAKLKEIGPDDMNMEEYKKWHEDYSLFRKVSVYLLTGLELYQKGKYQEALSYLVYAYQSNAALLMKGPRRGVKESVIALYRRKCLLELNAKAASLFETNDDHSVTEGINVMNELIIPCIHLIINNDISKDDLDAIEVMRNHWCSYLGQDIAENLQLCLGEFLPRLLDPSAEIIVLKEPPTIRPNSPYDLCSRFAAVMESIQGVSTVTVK
Outline: as §1

Measured: log2 ratio of Biotin-Ahx-Ub-VS probe labelling

Sequence of USP24 (Q9UPU5 whole entry): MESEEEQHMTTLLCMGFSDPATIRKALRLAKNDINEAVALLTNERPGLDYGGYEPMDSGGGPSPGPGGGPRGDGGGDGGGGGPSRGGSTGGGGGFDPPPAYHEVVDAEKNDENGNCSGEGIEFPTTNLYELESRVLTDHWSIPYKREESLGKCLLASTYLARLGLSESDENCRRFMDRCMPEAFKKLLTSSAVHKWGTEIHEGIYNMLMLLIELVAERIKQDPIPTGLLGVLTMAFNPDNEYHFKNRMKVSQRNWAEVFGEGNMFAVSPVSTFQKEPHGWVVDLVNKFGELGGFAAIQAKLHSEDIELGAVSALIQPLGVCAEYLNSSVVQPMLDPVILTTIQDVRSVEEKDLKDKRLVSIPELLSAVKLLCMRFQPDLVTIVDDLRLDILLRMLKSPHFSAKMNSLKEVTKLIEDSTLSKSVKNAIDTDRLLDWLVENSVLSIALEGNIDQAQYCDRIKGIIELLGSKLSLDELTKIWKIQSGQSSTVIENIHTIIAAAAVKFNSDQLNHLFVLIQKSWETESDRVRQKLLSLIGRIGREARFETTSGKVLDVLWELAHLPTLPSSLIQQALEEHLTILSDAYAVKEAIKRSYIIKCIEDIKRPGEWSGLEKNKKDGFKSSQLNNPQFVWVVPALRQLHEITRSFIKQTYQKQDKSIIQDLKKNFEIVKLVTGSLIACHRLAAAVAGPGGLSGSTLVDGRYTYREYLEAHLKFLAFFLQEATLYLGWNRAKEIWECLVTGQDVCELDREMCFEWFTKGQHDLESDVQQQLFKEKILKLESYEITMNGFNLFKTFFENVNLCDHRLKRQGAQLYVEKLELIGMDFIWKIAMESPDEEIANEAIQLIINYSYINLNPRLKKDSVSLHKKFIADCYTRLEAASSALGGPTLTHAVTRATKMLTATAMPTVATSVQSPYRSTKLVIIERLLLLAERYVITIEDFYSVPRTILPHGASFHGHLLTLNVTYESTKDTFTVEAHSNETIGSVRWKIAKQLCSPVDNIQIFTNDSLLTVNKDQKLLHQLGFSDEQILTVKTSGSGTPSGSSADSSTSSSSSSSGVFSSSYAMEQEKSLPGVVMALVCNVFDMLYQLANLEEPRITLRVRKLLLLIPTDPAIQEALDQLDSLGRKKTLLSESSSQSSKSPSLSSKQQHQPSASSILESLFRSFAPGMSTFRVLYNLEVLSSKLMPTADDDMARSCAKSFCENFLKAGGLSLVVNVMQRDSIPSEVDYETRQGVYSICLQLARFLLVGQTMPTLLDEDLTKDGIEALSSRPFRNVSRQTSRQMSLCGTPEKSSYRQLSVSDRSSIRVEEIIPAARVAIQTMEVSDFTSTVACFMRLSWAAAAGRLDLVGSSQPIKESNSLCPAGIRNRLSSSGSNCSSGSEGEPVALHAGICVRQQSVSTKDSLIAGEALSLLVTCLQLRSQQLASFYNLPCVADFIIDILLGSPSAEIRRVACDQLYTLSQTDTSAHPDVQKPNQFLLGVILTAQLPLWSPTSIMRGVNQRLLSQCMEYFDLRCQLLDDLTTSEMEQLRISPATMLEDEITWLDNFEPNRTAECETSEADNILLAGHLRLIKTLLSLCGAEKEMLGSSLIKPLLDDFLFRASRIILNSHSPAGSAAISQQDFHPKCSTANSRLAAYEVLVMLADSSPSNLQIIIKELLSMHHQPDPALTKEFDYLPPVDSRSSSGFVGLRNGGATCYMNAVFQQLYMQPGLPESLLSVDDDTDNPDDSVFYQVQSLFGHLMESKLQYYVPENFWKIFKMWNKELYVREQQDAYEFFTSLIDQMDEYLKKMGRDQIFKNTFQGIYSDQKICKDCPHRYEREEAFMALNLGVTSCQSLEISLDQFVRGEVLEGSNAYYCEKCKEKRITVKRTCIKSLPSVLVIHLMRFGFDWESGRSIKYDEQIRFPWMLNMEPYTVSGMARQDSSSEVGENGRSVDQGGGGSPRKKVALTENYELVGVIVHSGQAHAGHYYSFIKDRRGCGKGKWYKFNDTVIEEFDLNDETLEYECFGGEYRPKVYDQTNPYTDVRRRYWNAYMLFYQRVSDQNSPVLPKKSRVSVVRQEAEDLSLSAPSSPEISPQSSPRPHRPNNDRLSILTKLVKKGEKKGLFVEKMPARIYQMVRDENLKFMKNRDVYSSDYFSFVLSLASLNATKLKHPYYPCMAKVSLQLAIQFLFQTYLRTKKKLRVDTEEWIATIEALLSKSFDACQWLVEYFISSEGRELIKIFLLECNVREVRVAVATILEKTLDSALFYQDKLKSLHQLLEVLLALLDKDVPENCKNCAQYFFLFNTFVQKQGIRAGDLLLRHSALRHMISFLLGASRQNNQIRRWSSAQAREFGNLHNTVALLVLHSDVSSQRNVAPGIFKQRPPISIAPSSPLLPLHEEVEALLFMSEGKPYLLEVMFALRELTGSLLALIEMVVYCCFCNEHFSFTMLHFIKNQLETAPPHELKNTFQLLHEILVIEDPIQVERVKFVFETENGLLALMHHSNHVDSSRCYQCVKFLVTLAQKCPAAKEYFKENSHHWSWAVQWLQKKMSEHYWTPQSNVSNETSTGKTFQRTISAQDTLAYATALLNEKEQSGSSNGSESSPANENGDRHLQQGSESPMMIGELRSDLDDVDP

O=C(CCl)N1CCC(C(=O)N2CCCCCC2)CC1
inactive: USP19 -0.129 | USP24 -0.141 | USP25 -0.0854 | USP28 -0.307
